# Compounds without any hit were thinned out: in the full panel of roughly 79,000, 15% have a hit. A number with no mark means an inactive call. Active and inactive are the calls of the source. Cut-off read from the data, not from the text of the source: active = growth inhibition above about 70%; inactive = the rest.
# Experiment: NCI Yeast Anticancer Drug Screen. Data for the rad50EPP+ strain (AID 151);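 note: 0% = growth of vehicle-treated control cultures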
# Settings: S. cerevisiae rad50 mutant strain, active compounds read high
# Protocol: Growth inhibition of yeast strains with defined genetic alterations is measured as a screen for potential anti-cancer activity. Selected strains with alterations in DNA damage repair or cell cycle control were exposed to compounds and growth inhibition was measured relative to vehicle treated controls. The strain used in this assay is rad50EPP+
Compound,growth inhibition (at 1.2 µM) [%],growth inhibition (at 3.7 µM),growth inhibition (at 11.0 µM),growth inhibition (at 33.0 µM),growth inhibition (at 100.0 µM)
CC(=O)OCC1OC(O[C@H]2C=C[C@@H](C(=O)OCc3ccccc3)n3c(=O)n(-c4ccccc4)c(=O)n32)C(OC(C)=O)C(OC(C)=O)C1OC(C)=O (stereo not given in full),-9,3%,2%,16%,18%
Cc1cc(O)c2c(c1)C(=O)C=C(Br)C2=O,58,88% (active),99% (active),99% (active),95% (active)
COc1ccc(N2CN(C)CSC2=S)cc1,-36,10%,58%,81% (active),90% (active)
COc1cc(NCc2ccc3nc(N)nc(N)c3c2C)cc(OC)c1OC,-5,-4%,-4%,6%,27%
S=c1[nH]nc(-c2ccc(Cl)cc2)s1,-1,-1%,-9%,31%,81% (active)
CN(C)CCN1C(=O)c2cccc3cc([N+](=O)[O-])cc(c23)C1=O,13,25%,28%,66%,83% (active)
O=C1OC2C(O)COC2(OCc2c[nH]c3ccccc23)C1O (stereo not given) (tested in a mixture with another compound),-5,3%,7%,14%,15%
N#CC(=S)Nc1cccc(Cl)c1,-12,2%,10%,25%,46%

# From PubChem BioAssay (NCI)
